Data reported in PubChem BioAssay (NCI).
About 79,000 compounds went through this panel and 15% of them were active in at least one assay; those are over-represented in the sample as a whole. Values without a mark were called inactive. Calls of active or inactive are those of the source. Rule as the data show it: active = growth inhibition above about 70%; inactive = the rest.

Test: NCI Yeast Anticancer Drug Screen. Data for the sgs1 strain (AID 173);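 also: 0% = growth of vehicle-only control cultures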
Conditions: S. cerevisiae sgs1 mutant, hits give high values
Protocol: Growth inhibition of yeast strains with defined genetic alterations is measured as a screen for potential anti-cancer activity. Selected strains with alterations in DNA damage repair or cell cycle control were exposed to compounds and growth inhibition was measured relative to vehicle treated controls. The strain used in this assay is sgs1

Structure (SMILES)	growth inhibition (at 1.2 µM) [%]	growth inhibition (at 3.7 µM)	growth inhibition (at 11.0 µM)	growth inhibition (at 33.0 µM)	growth inhibition (at 100.0 µM)
O=C(COC(=O)c1ccccc1)c1ccc(Br)cc1	-12	10%	90% (active)	99% (active)	99% (active)
CN(C)/C=C/c1nnc([N+](=O)[O-])s1	-2	-4%	-1%	24%	98% (active)
CC(=O)SC(C[N+](=O)[O-])c1ccccc1 (stereo not given)	15	41%	62%	100% (active)	99% (active)
CCCCCCSc1ncnc2[nH]ncc12	-3	-3%	0%	1%	3%
C[C@@](O)(/C=C/[C@H]1CC=CC(=O)O1)[C@@H](C[C@@H](O)\C=C/C=C\C=C\CO)OP(=O)(O)O	33	32%	42%	59%	90% (active)
CC(C)(C)C1=CC(=CC=C2C=CN(CCCCCCCCCCCO)C=C2)C=C(C(C)(C)C)C1=O	-3	84% (active)	99% (active)	99% (active)	98% (active)
O=C(Nc1ccc(Cl)cc1)Nc1nnc2nc(C(C(=O)c3cccc([N+](=O)[O-])c3Cl)c3nc4nnc(NC(=O)Nc5ccc(Cl)cc5)n4[nH]c3=O)c(=O)[nH]n12	-1	0%	-2%	1%	60%
O=C1Nc2ccccc2/C1=C/c1ccccc1	0	2%	10%	47%	84% (active)
